Source: PubChem (several laboratories)
Rows were chosen to be rich in hits. Some 3.5% of all compounds tested hit in one or more screens of this group.
FAK blocker – inhibitors of human focal adhesion kinase. Q05397. biochemical FAK kinase activity assay. inhibition, %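 (tested at 7 µM)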. 97,000 compounds, 0.84% hits; in the data active means inhibition above about 19%;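 further: 0% = DMSO and 100% = reference compound high control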
Target sequence (Q05397 whole entry, looked up): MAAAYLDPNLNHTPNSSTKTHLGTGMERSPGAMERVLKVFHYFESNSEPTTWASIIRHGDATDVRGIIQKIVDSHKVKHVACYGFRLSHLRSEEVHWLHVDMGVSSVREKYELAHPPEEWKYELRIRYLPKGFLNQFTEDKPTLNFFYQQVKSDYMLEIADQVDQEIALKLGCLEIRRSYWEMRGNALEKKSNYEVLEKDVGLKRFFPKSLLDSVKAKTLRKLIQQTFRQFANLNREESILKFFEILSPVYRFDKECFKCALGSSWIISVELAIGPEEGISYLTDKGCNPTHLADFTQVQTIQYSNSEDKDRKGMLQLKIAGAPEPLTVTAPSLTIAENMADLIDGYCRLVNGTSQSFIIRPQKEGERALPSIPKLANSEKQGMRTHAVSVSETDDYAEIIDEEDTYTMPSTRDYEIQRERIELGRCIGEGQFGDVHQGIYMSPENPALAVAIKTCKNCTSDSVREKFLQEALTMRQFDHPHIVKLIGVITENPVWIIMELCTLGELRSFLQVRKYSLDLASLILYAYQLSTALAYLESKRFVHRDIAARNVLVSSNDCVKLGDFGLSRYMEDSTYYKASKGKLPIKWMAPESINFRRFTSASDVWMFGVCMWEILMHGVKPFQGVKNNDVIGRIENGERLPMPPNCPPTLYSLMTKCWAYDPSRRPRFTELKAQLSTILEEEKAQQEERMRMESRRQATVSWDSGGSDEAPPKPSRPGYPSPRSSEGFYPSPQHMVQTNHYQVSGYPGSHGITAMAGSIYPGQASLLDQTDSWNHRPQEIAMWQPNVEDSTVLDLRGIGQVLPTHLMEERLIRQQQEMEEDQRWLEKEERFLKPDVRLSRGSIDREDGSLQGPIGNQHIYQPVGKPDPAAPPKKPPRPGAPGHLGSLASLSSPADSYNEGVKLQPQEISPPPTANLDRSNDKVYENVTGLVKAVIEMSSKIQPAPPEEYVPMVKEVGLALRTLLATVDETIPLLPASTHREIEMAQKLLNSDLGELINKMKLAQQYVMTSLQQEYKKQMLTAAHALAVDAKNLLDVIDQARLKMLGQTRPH
ERa coact pot – ER-alpha (human) coactivator binding potentiation | coactivator binding (% of control), % at 25.6 µM | 86,000 compounds, 1.3% hits | P03372 | AID 639 | TR-FRET ERalpha-LBD/SRC-Cy5 coactivator binding, 2 h; 100 = basal binding, no effect; in the data active means activity above about 200%;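 further: binding measured in presence of low estradiol as agonist stimulus; 0% = peptide alone without receptor and 100% = receptor with peptide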
ERa SRC1 inh – ER-alpha (human) coactivator binding inhibition. P03372. TR-FRET ER-alpha LBD / SRC-1 peptide, estradiol-bound. inhibition, % at 25.6 µM. 86,000 compounds, 1.7% hits. AID 629; in the data active means inhibition above about 50%;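 further: 0% = receptor plus peptide control and 100% = peptide only without receptor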
ERb SRC1 inh – blocks coactivator binding to human estrogen receptor beta; Q92731; TR-FRET ER-beta LBD / SRC1-Cy5 peptide binding; receptor agonist-loaded with 1 µM estradiol; inhibition, % at 25.6 µM; 86,000 compounds, 1.3% hits; AID 633;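 active means compounds whose percent inhibition of the receptor-coactivator binding signal exceeds about 50% in the single-dose screen, limit read from the data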;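 further: 0% = receptor plus peptide wells without compound and 100% = peptide-only wells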
CD11b adhes enh – enhancers of human CD11b/CD18 binding to fibrinogen. K562 CD11b/CD18 adhesion to fibrinogen, ATPlite luminescence. 93,000 compounds, 0.07% hits. P05107+P11215. activation, % at 10 µM;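 active means 10 µM primary screen giving 50% or more activity, confirmed by 40% or more on retest at that dose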
Mac1 fbg inh – CD11b/CD18-fibrinogen binding inhibition | AID 1497 | K562 CD11b/CD18 adhesion to fibrinogen, ATPlite luminescence; Mn2+ added to activate the integrin | inhibition, % at 10 µM | P05107+P11215 | 93,000 compounds, 0.54% hits;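 active means primary inhibition of 50% or more at 10 µM, then 40% or more on retest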
Numbers without * were called inactive; nt = no result shown; [ ] = another dose, or the depositor's remark.

SMILES | FAK blocker | ERa coact pot | ERa SRC1 inh | ERb SRC1 inh | CD11b adhes enh | Mac1 fbg inh
Cc1ccc(NC(=O)Cc2nnc(SCC(=O)c3ccc(Br)cc3)n2C)cc1 | 3 | 201*[fluorescence artefact?] | 4 | 19 | 0 | -7
O=C(NCc1ccco1)c1ccc(Cn2c(=O)c3ccccc3n(Cc3cccc(F)c3)c2=O)cc1 | 4 | 24 | 67*[fluorescence artefact?] | 47 | 1 | -19
O=C(COC(=O)CN1C(=O)c2ccccc2C1=O)Nc1ncc(Cl)cc1Cl | 12 | 54 | 60*[fluorescence artefact?] | 56* | 0 | 0
COc1ccc(OC)c(NC(=O)Cc2nn(C)c(=O)c3ccccc23)c1 | 1 | 111 | -48 | -23 | nt | nt
CC(C)(C)C(=O)Nc1cc2nn(-c3ccccc3)nc2cc1Cl | -1 | 119 | 6 | -4 | -14 | 99*
Cc1nn(C)c(C)c1CN(C)S(=O)(=O)c1ccc2ccccc2c1 | 0 | 93 | 17 | -3 | nt | nt
COc1cc2[nH]c(=S)n(C3CCCC3)c(=O)c2cc1OC | nt | 114 | 1 | -3 | 1 | 15
CCCCCCN1CC(O)=C(c2nc3ccccc3[nH]2)C1=N | nt | 244*[fluorescence artefact?] | 61*[fluorescence artefact?] | 46 | -4 | 0
COc1ccc(C(=O)Nc2nc3cc(OC)c(OC)cc3c(=O)[nH]2)cc1 | 1 | 434* | 9 | 22 | 12 | -18
CN(C)/C=C(/C#N)C(=O)c1cccc(Oc2ccc(C(C)(C)C)cc2)c1 | 0 | 65 | 12 | 4 | -8 | 82*
COc1ccc(NS(=O)(=O)c2ccc(SC)cc2)cc1 | 6 | 108 | 4 | 0 | -3 | 22
O=C(CN1CCCCC1)N1CCCc2c1c(=O)oc1ccc(OCc3ccccc3)cc21 | 0 | 327*[fluorescence artefact?] | 1 | -5 | nt | nt
COc1cc(CCC(=O)OCC(=O)Nc2nc(C)c(Cl)cc2Cl)cc(OC)c1OC | -1 | nt | nt | nt | 2 | 0
Cc1nn(-c2ccccc2)c2nc(N)c(C#N)c(-c3ccc(F)cc3)c12 | 2 | 215*[fluorescence artefact?] | 13 | 13 | 0 | 5
Clc1ccc(Br)cc1-c1nc(-c2cccnc2)no1 | 4 | 207*[fluorescence artefact?] | 38 | 27 | nt | nt
CCOc1cc(CNCCO)cc(Br)c1OCc1ccc(Cl)cc1 | 1 | nt | nt | nt | nt | nt
CCOC(=O)Nc1ccc(S(=O)(=O)Nc2cc(C)on2)cc1 | -4 | 115 | -5 | 8 | 1 | 6
CN(/N=C/c1cccnc1)c1cnn(-c2ccc(F)c(Cl)c2)c(=O)c1Cl | 12 | 125 | 61* | 37 | 9 | 15
COc1ccc(-c2coc3c(CN4CCCCC4)c(O)c(CN4CCCCC4)c(O)c3c2=O)cc1 | nt | 79 | 67*[fluorescence artefact?] | 35 | 2 | -15
CCOC(=O)c1sc(NC(=O)c2cncc(Br)c2)nc1C | -1 | 100 | -18 | -11 | nt | nt
CCCC(c1nnnn1CCc1ccccc1)N1CCN(C2CCCC2)CC1 (stereo not given) | -3 | 108 | 2 | -1 | -4 | 1
Cc1ccc(NC(=O)COc2ccc(-n3cnnn3)cc2)cc1C | 5 | 52 | 74*[fluorescence artefact?] | 69* | nt | nt
CN(C)c1ccc(CNCCC2CCOC(C)(C)C2)cc1 (stereo not given) | -2 | 98 | -21 | -1 | -4 | -20
COc1ccc(-n2c(C)cc(C(=O)CN3C(=O)c4ccccc4C3=O)c2C)cc1 | nt | nt | nt | nt | 0 | 23
Oc1ccc(C2N=C(c3ccccc3)NC(c3ccccc3)=N2)cc1 | -1 | 106 | -9 | -9 | -2 | 4
SMILES | FAK blocker | ERa coact pot | ERa SRC1 inh | ERb SRC1 inh | CD11b adhes enh | Mac1 fbg inh
COc1cc(/C=c2\sc3n(c2=O)C(c2ccccc2)C(c2ccccc2)=NN=3)ccc1O (stereo not given) | 0 | 93 | -4 | -3 | 38 | 27
COCCn1c(-c2ccc(Cl)cc2)cnc1SCC(=O)NCCc1ccc(OC)c(OC)c1 | nt | nt | nt | nt | -2 | 53*
N#C/C(=N\Nc1ccccc1F)C(=N)N1CCCCC1 | 1 | 128 | -5 | 60*[fluorescence artefact?] | nt | nt
CCOC(=O)Cc1csc(SCc2nc3sc4c(c3c(=O)[nH]2)CCC4)n1 | -1 | 77 | 3 | 4 | -1 | 4
COc1ccc2nc(NC(=O)Cc3cccs3)sc2c1 | 6 | 67 | 15 | 22 | 0 | -2
O=C(NCc1cccs1)C1CCN(c2nc3ccccc3o2)CC1 | 2 | 103 | -2 | -2 | -6 | -12
CC(C)(C)NC(=O)C(c1ccc(F)cc1)N(Cc1ccco1)C(=O)c1csnn1 (stereo not given) | -2 | 102 | 4 | -5 | 2 | -2
CCCN(CCC)S(=O)(=O)c1ccc(NC(=O)Cc2cccs2)cc1 | 8 | 79 | 63* | 48 | -3 | 7
c1ccc2nc(-c3nc4ccccc4o3)ccc2c1 | nt | 111 | -3 | -5 | 0 | 20
Cn1c(=O)c2nc(-c3ccc(Cl)cc3Cl)oc2c2ccccc21 | nt | 132 | 59*[fluorescence artefact?] | 45 | nt | nt
c1ccc2nc3c(nc2c1)c1ccccc1n3CCN1CCOCC1 | 1 | 122 | -4 | 3 | 5 | -34
NC(=O)[C@H](Cc1cc2ccccc2s1)NC(=O)[C@@H]1CC2(CC(c3cccc(NC(=O)[C@@H]4CCC(=O)N4)c3)=NO2)CN1C(=O)c1ccccc1 (stereo not given in full) | 1 | nt | nt | nt | 8 | -5
CCC(Oc1ccccc1)C(=O)Nc1nnc(C(F)(F)F)s1 (stereo not given) | -12 | 109 | -4 | -4 | -6 | 74*
c1ccc(COc2ccc(OCCCN3CCCCC3)cc2)cc1 | 0 | 91 | 63*[fluorescence artefact?] | -3 | -4 | -42
Cc1[nH]n(-c2ccccc2)c(=O)c1Sc1ccc(Cl)cc1 | -1 | 72 | 39 | 81* | 0 | 13
CC1CCCC(C)N1C(=O)c1cccc2c1-c1ccccc1/C2=N/O (stereo not given) | 14 | 83 | -14 | -14 | nt | nt
c1ccc(-c2nn3c(-c4ccncc4)nnc3s2)nc1 | nt | 40 | 58*[fluorescence artefact?] | 26 | nt | nt
CCOC(=O)N1c2ccccc2C=CC1OCC (stereo not given) | nt | 619* | -3 | -3 | nt | nt
c1ccc(-n2nnnc2-c2cnc(-c3ccncc3)nc2-c2cccs2)cc1 | 30* | 96 | 2 | -3 | nt | nt
O=C(Nc1cccc2ccccc12)c1cn(-c2ccccc2)nc1-c1cccs1 | -5 | 203*[fluorescence artefact?] | 10 | -2 | nt | nt
CCN1CCN(C(=O)C2CCC(CNS(=O)(=O)c3ccccc3)CC2)CC1 (stereo not given) | 2 | 101 | -5 | -1 | -4 | -4
CCOC(=O)C1=C(C)NC(=O)NC1c1ccco1 (stereo not given) | nt | 61 | 48 | 66* | -1 | 26
Cc1cccc(OCC(=O)Nc2cccc(-c3nnc(-c4ccccc4)o3)c2)c1C | 10 | 124 | 72*[fluorescence artefact?] | 44 | nt | nt
